Experimental data: the supplement of paper PMC10849652
Targets with a hit are over-represented here; the source holds about 7,900 in all. About 0.6% of all pairs of compound and target were hits.

What was measured:
Experiment in all cases: log2 fold change, soluble protein after heating vs DMSO (PISA); higher = thermal stabilisation; K562 cells, 10 uM, 30 min; active = over 0.2 and 3.5 SD of the protein, either way, in both replicates (recomputed)
saracatinib = compound: CN1CCN(CCOc2cc(OC3CCOCC3)c3c(Nc4c(Cl)ccc5c4OCO5)ncnc3c2)CC1 [saracatinib]
In short: (§1)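 Thermal stability values are relative to control samples and come from duplicates. They are expressed as log2 fold changes. For measurement, K562 cells (2×10^6 cells/mL) received 10 μM compound for 30 min, and aliquots were heated for 3 min over 48°C-58°C, pooled, and extracted at 4°C in PBS with 0.5% NP-40. Soluble protein, the supernatant after 21,000xg for 90 min, was quantified by TMTpro 16plex LC-MS/MS with equalised channel sums.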

sotrastaurin = compound: CN1CCN(c2nc(C3=C(c4c[nH]c5ccccc45)C(=O)NC3=O)c3ccccc3n2)CC1 [sotrastaurin]
In short: as §1

alvocidib = compound: CN1CC[C@H](c2c(O)cc(O)c3c(=O)cc(-c4ccccc4Cl)oc23)[C@H](O)C1 [alvocidib]
In short: as §1

Tubastatin A = compound: CN1CCc2c(c3ccccc3n2Cc2ccc(C(=O)NO)cc2)C1 [Tubastatin A]
In short: as §1

[1] = compound: CNC(=O)C1=CC=CC=C1NC2=NC(=NC=C2Cl)NC3=C(C=C(C=C3)N4CCOCC4)OC
In short: as §1

defactinib = compound: CNC(=O)c1ccc(Nc2ncc(C(F)(F)F)c(NCc3nccnc3N(C)S(C)(=O)=O)n2)cc1 [defactinib]
In short: as §1

rucaparib = compound: CNCc1ccc(-c2[nH]c3cc(F)cc4c3c2CCNC4=O)cc1 [rucaparib]
In short: as §1

[2] = compound: CNc1nc(-c2ccc3c(N)n[nH]c3c2)cc(N2C[C@@H](C(=O)NC3CCCCC3)CC[C@H]2C)n1
In short: as §1

encorafenib = compound: COC(=O)N[C@@H](C)CNc1nccc(-c2cn(C(C)C)nc2-c2cc(Cl)cc(NS(C)(=O)=O)c2F)n1 [encorafenib]
In short: as §1

[3] = compound: COC(=O)[C@H](CCSC)NC(=O)C1=C(C=C(C=C1)NC[C@H](CS)N)C2=CC=CC=C2
In short: as §1

[4] = compound: COC1=CC=C(C=C1)CN2C=CC3=C2C=C(C=C3)C(=O)NO
In short: as §1

filanesib = compound: CON(C)C(=O)N1N=C(c2cc(F)ccc2F)S[C@@]1(CCCN)c1ccccc1 [filanesib]
In short: as §1

zotarolimus = compound: CO[C@H]1C[C@@H]2CC[C@@H](C)[C@@](O)(O2)C(=O)C(=O)N2CCCC[C@H]2C(=O)O[C@H]([C@H](C)C[C@@H]2CC[C@H](n3cnnn3)[C@H](OC)C2)CC(=O)[C@H](C)/C=C(\C)[C@@H](O)[C@@H](OC)C(=O)[C@H](C)C[C@H](C)/C=C/C=C/C=C/1C [zotarolimus]
In short: as §1

idasanutlin = compound: COc1cc(C(=O)O)ccc1NC(=O)[C@@H]1N[C@@H](CC(C)(C)C)[C@](C#N)(c2ccc(Cl)cc2F)[C@H]1c1cccc(Cl)c1F [idasanutlin]
In short: as §1

alisertib = compound: COc1cc(Nc2ncc3c(n2)-c2ccc(Cl)cc2C(c2c(F)cccc2OC)=NC3)ccc1C(=O)O [alisertib]
In short: as §1

[5] = compound: COc1cc2nc(-c3cc(F)ccc3O)nc(N[C@@H]3CNC[C@H]3C(C)(C)O)c2cc1OC
In short: as §1

gefitinib = compound: COc1cc2ncnc(Nc3ccc(F)c(Cl)c3)c2cc1OCCCN1CCOCC1 [gefitinib]
In short: as §1

[6] = compound: COc1cccc2cc(-c3nc([C@H]4CC[C@H](C(=O)O)CC4)n4ncnc(N)c34)[nH]c12
In short: as §1

lapatinib = compound: CS(=O)(=O)CCNCc1ccc(-c2ccc3ncnc(Nc4ccc(OCc5cccc(F)c5)c(Cl)c4)c3c2)o1 [lapatinib]
In short: as §1

pictilisib = compound: CS(=O)(=O)N1CCN(Cc2cc3nc(-c4cccc5[nH]ncc45)nc(N4CCOCC4)c3s2)CC1 [pictilisib]
In short: as §1

Measured: log2 fold change

KCTD10 (UniProt Q9H3F6)
Chain of UniProt Q9H3F6 (Q9H3F6 whole entry, looked up): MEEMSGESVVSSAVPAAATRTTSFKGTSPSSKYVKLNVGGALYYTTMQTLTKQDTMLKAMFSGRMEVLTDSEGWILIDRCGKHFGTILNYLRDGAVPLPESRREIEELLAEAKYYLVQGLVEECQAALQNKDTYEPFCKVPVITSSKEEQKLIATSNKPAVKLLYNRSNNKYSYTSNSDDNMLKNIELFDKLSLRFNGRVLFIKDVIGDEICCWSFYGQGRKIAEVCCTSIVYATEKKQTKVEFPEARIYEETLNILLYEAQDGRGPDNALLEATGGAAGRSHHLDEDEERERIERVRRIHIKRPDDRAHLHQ
inactive: saracatinib 0.221 | sotrastaurin -0.002 | alvocidib 0.018 | Tubastatin A 0.071 | [1] -0.011 | defactinib 0.013 | rucaparib -0.07 | [2] 0.007 | encorafenib 0.015 | [3] -0.07 | [4] 0.086 | filanesib 0.177 | zotarolimus -0.095 | idasanutlin -0.049 | alisertib -0.06 | [5] 0.079 | gefitinib -0.03 | [6] -0.105 | lapatinib 0.001 | pictilisib -0.039

LIAS (UniProt O43766)
inactive: saracatinib 0.049 | alvocidib 0.065 | Tubastatin A -0.056 | [1] 0.029 | defactinib 0.018 | rucaparib 0.017 | [2] -0.027 | encorafenib 0 | [3] 0.022 | [4] -0.131 | filanesib -0.049 | zotarolimus -0.097 | idasanutlin -0.032 | alisertib -0.041 | [5] 0.132 | gefitinib 0.014 | [6] 0.036 | lapatinib -0.051 | pictilisib 0.078
active: sotrastaurin 0.271

MFN2 (UniProt O95140)
Chain of UniProt O95140 (O95140 whole entry, looked up): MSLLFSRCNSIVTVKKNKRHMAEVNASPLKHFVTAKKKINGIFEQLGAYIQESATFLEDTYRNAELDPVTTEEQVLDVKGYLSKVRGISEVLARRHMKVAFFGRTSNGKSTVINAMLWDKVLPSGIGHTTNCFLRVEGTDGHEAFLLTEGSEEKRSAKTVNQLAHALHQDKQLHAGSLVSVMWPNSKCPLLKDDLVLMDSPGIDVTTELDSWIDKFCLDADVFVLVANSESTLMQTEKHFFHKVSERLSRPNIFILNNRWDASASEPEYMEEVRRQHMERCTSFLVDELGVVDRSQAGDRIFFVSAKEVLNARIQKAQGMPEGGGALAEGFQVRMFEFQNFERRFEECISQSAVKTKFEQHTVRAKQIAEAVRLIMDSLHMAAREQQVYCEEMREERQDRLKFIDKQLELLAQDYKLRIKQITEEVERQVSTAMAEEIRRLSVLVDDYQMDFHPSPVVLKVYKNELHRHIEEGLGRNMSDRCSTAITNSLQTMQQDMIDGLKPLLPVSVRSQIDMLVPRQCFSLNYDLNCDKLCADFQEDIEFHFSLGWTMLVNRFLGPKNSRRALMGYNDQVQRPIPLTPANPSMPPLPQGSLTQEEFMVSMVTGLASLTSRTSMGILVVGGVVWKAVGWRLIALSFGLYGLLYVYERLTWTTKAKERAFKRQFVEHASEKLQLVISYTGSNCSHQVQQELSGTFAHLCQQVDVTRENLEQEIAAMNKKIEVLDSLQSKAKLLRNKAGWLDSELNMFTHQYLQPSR
active: [5] -0.438
inactive: saracatinib -0.005 | sotrastaurin 0.045 | alvocidib -0.012 | Tubastatin A 0.02 | [1] -0.024 | defactinib -0.066 | rucaparib 0.041 | [2] 0.058 | encorafenib -0.006 | [3] -0.026 | [4] 0.04 | filanesib -0.112 | zotarolimus 0.016 | idasanutlin 0 | alisertib -0.043 | gefitinib 0.01 | [6] -0.006 | lapatinib 0.027 | pictilisib -0.058

KDM1A isoform 2 (UniProt O60341)
inactive: saracatinib -0.061 | sotrastaurin -0.139 | alvocidib -0.108 | Tubastatin A 0.127 | [1] -0.032 | defactinib -0.065 | rucaparib 0.14 | [2] 0.021 | encorafenib 0.052 | [3] -0.032 | [4] 0.019 | filanesib 0.004 | zotarolimus -0.009 | idasanutlin -0.03 | alisertib -0.055 | [5] 0.07 | gefitinib 0.022 | [6] -0.036 | lapatinib 0.068 | pictilisib -0.008

ILF2 (UniProt Q12905)
Chain of UniProt Q12905 (Q12905 whole entry, looked up): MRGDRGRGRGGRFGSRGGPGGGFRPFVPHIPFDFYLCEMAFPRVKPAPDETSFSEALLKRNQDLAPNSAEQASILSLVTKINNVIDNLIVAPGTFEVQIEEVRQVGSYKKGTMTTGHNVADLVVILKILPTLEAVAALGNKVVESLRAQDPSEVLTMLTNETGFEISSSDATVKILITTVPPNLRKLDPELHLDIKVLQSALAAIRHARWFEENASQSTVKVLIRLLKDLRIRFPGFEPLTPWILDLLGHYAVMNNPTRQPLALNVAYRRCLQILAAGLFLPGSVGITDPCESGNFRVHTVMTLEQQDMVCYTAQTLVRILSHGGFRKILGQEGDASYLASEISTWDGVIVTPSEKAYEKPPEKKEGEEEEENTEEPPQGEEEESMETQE
inactive: saracatinib 0.039 | sotrastaurin 0.041 | alvocidib 0.325 | Tubastatin A -0.058 | [1] 0.015 | rucaparib 0.19 | [2] 0.04 | encorafenib 0.028 | [3] 0.012 | [4] 0.086 | filanesib 0.101 | zotarolimus -0.024 | idasanutlin 0.084 | alisertib -0.146 | [5] 0.068 | gefitinib -0.045 | [6] -0.08 | lapatinib 0.101 | pictilisib -0.035
active: defactinib 0.491

KIF11 (UniProt P52732)
Chain of UniProt P52732 (P52732 whole entry, looked up): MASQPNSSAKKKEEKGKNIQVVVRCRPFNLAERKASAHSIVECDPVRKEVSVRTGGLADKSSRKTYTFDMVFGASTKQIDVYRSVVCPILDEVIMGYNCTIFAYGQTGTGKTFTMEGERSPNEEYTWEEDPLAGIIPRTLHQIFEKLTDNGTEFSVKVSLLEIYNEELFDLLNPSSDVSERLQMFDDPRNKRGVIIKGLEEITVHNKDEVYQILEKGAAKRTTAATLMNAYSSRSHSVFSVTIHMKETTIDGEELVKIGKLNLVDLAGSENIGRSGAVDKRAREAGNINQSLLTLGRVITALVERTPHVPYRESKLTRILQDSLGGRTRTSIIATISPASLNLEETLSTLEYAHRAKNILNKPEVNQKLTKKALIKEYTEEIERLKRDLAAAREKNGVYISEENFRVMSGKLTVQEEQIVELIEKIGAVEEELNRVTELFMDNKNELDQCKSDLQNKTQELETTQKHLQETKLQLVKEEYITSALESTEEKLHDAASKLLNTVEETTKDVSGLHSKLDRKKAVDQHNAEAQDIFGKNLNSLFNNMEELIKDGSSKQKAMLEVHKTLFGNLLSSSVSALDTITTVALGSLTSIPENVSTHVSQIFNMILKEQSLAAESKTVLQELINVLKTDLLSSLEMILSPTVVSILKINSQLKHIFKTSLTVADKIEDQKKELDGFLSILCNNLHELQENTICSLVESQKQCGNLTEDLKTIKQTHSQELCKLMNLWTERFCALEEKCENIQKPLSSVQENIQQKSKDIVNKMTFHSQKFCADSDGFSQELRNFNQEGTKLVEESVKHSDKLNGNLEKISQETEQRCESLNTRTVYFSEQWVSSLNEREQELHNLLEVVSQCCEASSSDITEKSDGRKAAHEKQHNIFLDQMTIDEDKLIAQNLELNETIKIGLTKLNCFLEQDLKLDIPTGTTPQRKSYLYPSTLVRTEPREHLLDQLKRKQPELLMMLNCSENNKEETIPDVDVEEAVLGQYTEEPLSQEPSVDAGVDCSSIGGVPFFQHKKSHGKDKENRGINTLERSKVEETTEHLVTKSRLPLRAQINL
inactive: saracatinib -0.059 | sotrastaurin -0.2 | alvocidib 0.041 | Tubastatin A 0.05 | [1] 0.275 | defactinib 0.017 | rucaparib 0.183 | [2] 0.088 | encorafenib 0.174 | [3] -0.055 | [4] -0.004 | zotarolimus 0.074 | idasanutlin 0.026 | alisertib 0.011 | [5] 0.043 | gefitinib -0.002 | [6] -0.063 | lapatinib -0.018 | pictilisib 0.046
active: filanesib 1.1

LIMA1 isoform 4 (UniProt Q9UHB6)
Chain of UniProt Q9UHB6 (Q9UHB6 whole entry, looked up): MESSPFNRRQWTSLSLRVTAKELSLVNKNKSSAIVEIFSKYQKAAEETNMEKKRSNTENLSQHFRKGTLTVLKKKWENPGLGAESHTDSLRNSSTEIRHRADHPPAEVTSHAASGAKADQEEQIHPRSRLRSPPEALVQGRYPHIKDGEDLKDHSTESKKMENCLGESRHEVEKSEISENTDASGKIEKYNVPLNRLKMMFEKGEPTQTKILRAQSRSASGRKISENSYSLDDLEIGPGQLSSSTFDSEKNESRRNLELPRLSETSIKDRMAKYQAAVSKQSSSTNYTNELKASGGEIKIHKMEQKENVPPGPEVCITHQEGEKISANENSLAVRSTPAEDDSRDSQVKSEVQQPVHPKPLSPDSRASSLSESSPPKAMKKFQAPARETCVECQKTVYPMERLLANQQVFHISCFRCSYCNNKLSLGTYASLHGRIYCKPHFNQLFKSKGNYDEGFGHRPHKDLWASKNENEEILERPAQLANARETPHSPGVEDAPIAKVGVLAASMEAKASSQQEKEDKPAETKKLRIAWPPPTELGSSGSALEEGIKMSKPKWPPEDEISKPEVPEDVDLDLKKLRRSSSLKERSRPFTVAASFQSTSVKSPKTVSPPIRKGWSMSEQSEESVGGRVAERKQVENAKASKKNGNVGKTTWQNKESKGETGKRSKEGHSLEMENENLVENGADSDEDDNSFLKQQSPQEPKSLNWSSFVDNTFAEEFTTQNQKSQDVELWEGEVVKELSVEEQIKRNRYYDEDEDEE
inactive: saracatinib 0.046 | sotrastaurin -0.109 | alvocidib 0.111 | Tubastatin A 0.014 | [1] -0.033 | defactinib -0.015 | rucaparib 0.074 | [2] -0.089 | encorafenib 0.017 | [3] 0.01 | [4] -0.044 | filanesib 0.178 | zotarolimus 0.021 | idasanutlin 0.008 | alisertib -0.028 | [5] 0.171 | gefitinib 0.077 | [6] 0.11 | lapatinib -0.126 | pictilisib -0.1

KRAS isoform 2 (UniProt P01116)
Chain of UniProt P01116 (P01116 whole entry, looked up): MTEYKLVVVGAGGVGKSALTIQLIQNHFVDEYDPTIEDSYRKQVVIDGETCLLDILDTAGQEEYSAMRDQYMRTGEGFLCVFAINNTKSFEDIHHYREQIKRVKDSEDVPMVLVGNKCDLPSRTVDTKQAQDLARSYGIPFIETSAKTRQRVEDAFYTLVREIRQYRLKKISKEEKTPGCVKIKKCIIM
inactive: saracatinib 0.039 | sotrastaurin 0.045 | alvocidib -0.062 | Tubastatin A -0.036 | [1] 0.027 | defactinib 0.013 | rucaparib -0.028 | [2] 0.011 | encorafenib 0.043 | [3] 0.02 | [4] 0.01 | filanesib 0.005 | zotarolimus -0.033 | idasanutlin 0.099 | alisertib 0.029 | [5] 0.037 | gefitinib 0.015 | [6] 0.033 | lapatinib -0.009 | pictilisib 0.046

LRPPRC (UniProt P42704)
inactive: saracatinib -0.281 | sotrastaurin -0.874 | alvocidib -0.58 | Tubastatin A 0.316 | [1] -0.241 | defactinib -0.346 | rucaparib 0.395 | [2] -0.175 | encorafenib 0.116 | [3] -0.103 | [4] 0.303 | filanesib -0.788 | zotarolimus -0.02 | idasanutlin 0 | alisertib 0.207 | [5] -0.638 | gefitinib -0.189 | [6] 0.119 | lapatinib -0.091 | pictilisib -0.119

KIF3B (UniProt O15066)
Chain of UniProt O15066 (O15066 whole entry, looked up): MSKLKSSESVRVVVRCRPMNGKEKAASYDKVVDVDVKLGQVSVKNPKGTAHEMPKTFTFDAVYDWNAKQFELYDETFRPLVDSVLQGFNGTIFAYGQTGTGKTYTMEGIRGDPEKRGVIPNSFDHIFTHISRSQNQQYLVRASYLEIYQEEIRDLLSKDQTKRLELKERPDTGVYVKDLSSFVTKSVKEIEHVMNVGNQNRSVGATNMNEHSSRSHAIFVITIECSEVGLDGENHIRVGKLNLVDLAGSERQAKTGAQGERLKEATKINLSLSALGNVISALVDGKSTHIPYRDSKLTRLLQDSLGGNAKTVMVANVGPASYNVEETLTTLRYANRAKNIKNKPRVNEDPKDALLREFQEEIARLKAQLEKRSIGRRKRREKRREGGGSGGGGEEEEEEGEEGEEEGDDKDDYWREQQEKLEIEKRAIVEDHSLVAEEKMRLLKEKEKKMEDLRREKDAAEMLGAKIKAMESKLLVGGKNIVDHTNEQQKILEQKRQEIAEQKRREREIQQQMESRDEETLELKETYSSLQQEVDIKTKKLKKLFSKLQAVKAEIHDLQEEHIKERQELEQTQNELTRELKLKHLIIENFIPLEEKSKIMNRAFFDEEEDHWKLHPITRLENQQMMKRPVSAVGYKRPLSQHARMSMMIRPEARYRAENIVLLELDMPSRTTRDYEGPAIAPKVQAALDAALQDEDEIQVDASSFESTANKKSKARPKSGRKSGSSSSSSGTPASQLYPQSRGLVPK
inactive: saracatinib -0.068 | sotrastaurin 0.005 | alvocidib -0.011 | Tubastatin A 0.002 | [1] 0.069 | defactinib 0.028 | rucaparib -0.189 | [2] -0.063 | encorafenib 0.034 | [3] -0.043 | [4] -0.071 | filanesib 0.04 | zotarolimus 0.027 | idasanutlin -0.252 | alisertib -0.071 | [5] 0.164 | [6] 0.04 | lapatinib 0.035 | pictilisib -0.161

MAGEA8 (UniProt P43361)
Chain of UniProt P43361 (P43361 whole entry, looked up): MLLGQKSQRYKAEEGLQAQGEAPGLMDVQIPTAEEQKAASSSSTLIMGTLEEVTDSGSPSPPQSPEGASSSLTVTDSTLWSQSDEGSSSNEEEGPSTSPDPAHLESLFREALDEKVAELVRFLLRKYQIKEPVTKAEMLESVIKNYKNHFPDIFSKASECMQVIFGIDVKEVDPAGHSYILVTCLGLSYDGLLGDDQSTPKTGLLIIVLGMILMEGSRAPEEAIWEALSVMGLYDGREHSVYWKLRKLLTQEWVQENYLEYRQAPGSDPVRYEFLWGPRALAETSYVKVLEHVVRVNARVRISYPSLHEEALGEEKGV
inactive: saracatinib -0.006 | alvocidib -0.022 | Tubastatin A 0.101 | [1] 0.123 | defactinib -0.267 | rucaparib -0.012 | [2] -0.092 | encorafenib 0.038 | [3] -0.038 | [4] 0.061 | zotarolimus 0.108 | idasanutlin 0.002 | [5] 0.057 | gefitinib -0.069 | lapatinib -0.032 | pictilisib 0.145

MED22 (UniProt Q15528)
Chain of UniProt Q15528 (Q15528 whole entry, looked up): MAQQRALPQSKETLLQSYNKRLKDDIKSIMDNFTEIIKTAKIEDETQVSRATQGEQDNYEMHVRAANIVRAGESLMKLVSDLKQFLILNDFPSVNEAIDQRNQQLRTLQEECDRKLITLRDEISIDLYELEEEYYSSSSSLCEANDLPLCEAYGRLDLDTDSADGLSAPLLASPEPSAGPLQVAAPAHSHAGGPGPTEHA
inactive: saracatinib -0.089 | sotrastaurin -0.007 | alvocidib -0.055 | Tubastatin A 0.332 | [1] -0.051 | defactinib -0.043 | rucaparib 0.021 | [2] 0.044 | encorafenib 0.12 | [3] 0.097 | [4] -0.03 | filanesib -0.008 | zotarolimus 0.047 | idasanutlin -0.023 | alisertib 0.019 | gefitinib 0.017 | [6] -0.171
